Assay results published in PubChem BioAssay AID977607 (Broad Institute, 2014).
About 460 (31%) of roughly 1,500 compounds were called active. About 1% were inconclusive and are not listed. A selection follows. Results with a measured potency or affinity are listed apart. Values without a mark were called inactive.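 The calls were made as follows: active = curve reaches 40% activation over neutral controls at an AC40 no higher than the top valid tested concentration; inconclusive = no clear call, values can overlap the other calls; inactive = signal moving opposite to the expected increase, and the rest.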

Test: GLuc-reported insulin release enhancers, glucose-stimulated beta cells – cell-based, INS-1E, Gaussia luciferase, luminescence, cherry-pick, set 2, dose response (AID 977607);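 also: 0% = median of the plate neutral control wells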
Conditions: INS-1E GLuc insulin secretion reporter, 2-3 h, stronger effect = higher value; at 35 µM, 100% = signal doubled over neutral wells unless noted
In the case of `O=C(NCCC1CCCCN1S(=O)(=O)c1ccc(F)cc1)C(=O)NCc1cccnc1` (centres undefined), the max activation is reported as -23.5% [at 1.2 µM, 100% = signal doubled over neutral wells].
`COc1ccc2oc(-c3ccncc3)cc(=O)c2c1` showed a max activation of 16.4%.
With `COc1ccc(C(=O)Cc2cc3cccc(OC)c3oc2=O)cc1` the max activation was -21.5% [at 0.0016 µM, 100% = signal doubled over neutral wells].
Compound `O=C(NCc1ccccn1)c1ccccc1OCc1ccc(Cl)cc1Cl` has a max activation of -25.4%.
With `COc1ccc2oc(=O)c(C(=O)NCc3ccccn3)cc2c1` the max activation was -9.33% [at 1.2 µM, 100% = signal doubled over neutral wells].
In the case of `COc1ccc(Cc2nnc(-c3ccccc3)o2)cc1`, the max activation is reported as 24.7% [at 0.42 µM, 100% = signal doubled over neutral wells].
In the case of `COc1cc(CN(C)c2ccc(S(=O)(=O)N3CCCC3)cn2)ccc1OC(F)F`, the max activation is reported as -33.3% [at 11 µM, 100% = signal doubled over neutral wells].
With `CCN1CCN(CC(=O)Nc2ccc(C(C)=O)cc2)CC1` the max activation was -17% [at 1.2 µM, 100% = signal doubled over neutral wells].
In the case of `O=C(NC(=S)Nc1cccc2[nH]ncc12)c1ccccc1`, the max activation is reported as -16.1% [at 1.2 µM, 100% = signal doubled over neutral wells].
With `COc1ccc(C(=O)/C=C2/c3ccccc3CC(C)(C)N2C)cc1OC` the max activation was -35.3% [at 1.2 µM, 100% = signal doubled over neutral wells].
In the case of `COc1ccc(C(=O)c2sc(Nc3ccccc3)nc2N)cc1OC`, the max activation is reported as 39.1% [at 3.8 µM, 100% = signal doubled over neutral wells].
In the case of `CC(C)COC(=O)N1C[C@H](O)C[C@H]1C(=O)Nc1ccc(Cl)cc1`, the max activation is reported as -12.6% [at 0.015 µM, 100% = signal doubled over neutral wells].
In the case of `Cc1ccc(-c2nc3c(=O)n(C)c4ccccc4c3o2)cc1`, the max activation is reported as 27.7% [at 0.42 µM, 100% = signal doubled over neutral wells].
For `O=C(Nc1ccc(NC(=O)c2cccs2)cc1)c1ccc2c(c1)OCO2`, the max activation was -18.9% [at 3.8 µM, 100% = signal doubled over neutral wells].
With `O=C(Nc1ccc2oc(-c3cccnc3)nc2c1)c1ccc2c(c1)OCCO2` the max activation was 21%.
`CN1CCCCCC1C(=O)N1CCC(N2CCC(C(=O)N3CCOCC3)CC2)CC1` (centres undefined) gave a max activation of -16.3%.
With `CCOC(=O)c1ccc(S(=O)(=O)N2CCC(C(=O)Nc3nnc(C)o3)CC2)cc1` the max activation was -12.8% [at 0.0016 µM, 100% = signal doubled over neutral wells].
`O=C(Nc1nnc(-c2ccc(F)cc2)s1)C1CCN(S(=O)(=O)c2ccc(Cl)cc2)CC1` gave a max activation of 18.7%.
For `COc1ccccc1N(CC(=O)NCC1CCCO1)C(=O)CNS(=O)(=O)c1ccc(Cl)cc1` (centres undefined), the max activation was -20% [at 0.42 µM, 100% = signal doubled over neutral wells].
For `Fc1ccccc1-c1nnc2ccc3ccccc3n12`, the max activation was -19.8% [at 0.135 µM, 100% = signal doubled over neutral wells].
For `C[C@@H]1CN([C@H](C)CO)C(=O)CCCn2nncc2CO[C@H]1CN(C)C(=O)Nc1ccnc(N2CCOCC2)c1`, the max activation was -14% [at 0.015 µM, 100% = signal doubled over neutral wells].
Work on `COc1ccc(C(=O)Nc2ccccc2C(=O)NCC2CCCO2)cc1` (centres undefined) yielded a max activation of 6.34%.
For `COc1ccc(NC(=O)C2(c3ccc(NC(=O)c4ccc(OC)cc4)cc3)CCCC2)cc1`, the max activation was -18.4% [at 0.005 µM, 100% = signal doubled over neutral wells].
In the case of `COc1ccc(CCN2CC(=O)NC(=O)C2)cc1OC`, the max activation is reported as -13.9% [at 3.8 µM, 100% = signal doubled over neutral wells].
Work on `CCN(c1ccccc1)c1nc(Cl)nc2c1cnn2C` yielded a max activation of 28.8%.
With `COCc1ccc(C(=O)NC2CCSc3ccccc32)cc1` (centres undefined) the max activation was -17.7%.
For `COc1ccc(-c2ccc(=O)n(CC(=O)NC3CCc4ccccc43)n2)cc1OC` (centres undefined), the max activation was 20.7% [at 11 µM, 100% = signal doubled over neutral wells].
For `CCCc1cc(=O)oc2cc(C)cc(OCC(=O)Nc3ccc(S(N)(=O)=O)cc3)c12`, the max activation was 24.1% [at 1.2 µM, 100% = signal doubled over neutral wells].
For `Cn1c(=O)c(=O)n(C)c2cc(S(=O)(=O)N3CCN(c4ccc(F)cc4)CC3)ccc21`, the max activation was -17.9% [at 0.046 µM, 100% = signal doubled over neutral wells].
In the case of `CSc1ccc2nnc(-c3cccc(F)c3)n2n1`, the max activation is reported as 16.4%.
`COc1cccc(-c2cc(C(F)(F)F)nc(-n3cncn3)n2)c1` showed a max activation of -20.7%.
In the case of `CC(C)CC#Cc1ccc([C@H]2[C@H]3CN(C(=O)c4cnccn4)CC(=O)N3[C@H]2CO)cc1`, the max activation is reported as 35.4% [at 0.015 µM, 100% = signal doubled over neutral wells].
In the case of `CCN(Cc1ccncc1)C(=O)c1cccc(S(=O)(=O)N2CCCCC2)c1`, the max activation is reported as -18% [at 1.2 µM, 100% = signal doubled over neutral wells].
For `COc1ccccc1CNC(=O)CCS(=O)(=O)Cc1ccc(C)cc1`, the max activation was -17.3%.
`Cc1ccc(NC2c3ncccc3C(=O)N2C2CCCCC2)cc1` (centres undefined) gave a max activation of 28.1%.
`COc1ccc(-c2nnc(-c3cccs3)o2)cc1OC` showed a max activation of 29.4%.
Compound `COc1ccc(C2=Nn3c(nnc3-c3ccccc3OC)SC2)cc1OCC1CC1` has a max activation of -35.7%.
In the case of `COc1ccc(C2=Nn3c(nnc3-c3ccccc3OC)SC2)cc1OC1CCOC1` (centres undefined), the max activation is reported as 43.3% [at 1.2 µM, 100% = signal doubled over neutral wells].
With `COc1ccc(C(O)c2nccc3cc(OC)c(OC)cc23)cc1OC` (centres undefined) the max activation was 44.3% [at 3.8 µM, 100% = signal doubled over neutral wells].
`COc1ccc(CO/N=C/c2c(C)[nH]c(=O)[nH]c2=O)cc1` showed a max activation of 16.7%.
With `COC(=O)C1C(=O)NC(SC)=C(C#N)C1c1ccccc1` (centres undefined) the max activation was -22.6% [at 0.015 µM, 100% = signal doubled over neutral wells].
With `O=C1N(c2ccccc2)c2ccccc2[C@]12C[C@H](O)CO2` the max activation was -20.7% [at 0.135 µM, 100% = signal doubled over neutral wells].
With `O=C(COc1ccc(Cl)cc1)NCCS(=O)(=O)N1CCN(c2ccccc2F)CC1` the max activation was -18.1% [at 0.135 µM, 100% = signal doubled over neutral wells].
Compound `COc1ccc(OC)c(C2=Nn3c(nnc3-c3ccncc3)SC2)c1` has a max activation of 12.7%.
In the case of `C[C@@H]1O[C@H](C2CCCC2)CC2=C1C(=O)OC(C)(C)O2`, the max activation is reported as 18% [at 1.2 µM, 100% = signal doubled over neutral wells].
In the case of `CC[C@@H]1CC2=C(C(=O)OC(C)(C)O2)[C@H](c2ccc(F)cc2)O1`, the max activation is reported as 23.8% [at 3.8 µM, 100% = signal doubled over neutral wells].
Compound `C=CCNc1nc(Cl)nc(Nc2ccc(OC)cc2)n1` has a max activation of 50.7%.
For `CCOc1cc(/C=C(\CC(=O)O)c2nc3ccccc3s2)ccc1OC`, the max activation was -15% [at 0.005 µM, 100% = signal doubled over neutral wells].
With `c1ccc(-c2ccccc2OCCN2CCCCC2)cc1` the max activation was -15.6% [at 0.015 µM, 100% = signal doubled over neutral wells].
For `C/C=C1\COC(C(=O)NCc2ccccc2)(C(F)(F)F)C=C1C=C1CCCCC1` (centres undefined), the max activation was -27% [at 11 µM, 100% = signal doubled over neutral wells].
For `COc1cc(OC)c2c(-c3ccccc3)cc(C3CCCCC3)nc2c1`, the max activation was -18.2% [at 0.046 µM, 100% = signal doubled over neutral wells].
With `Cc1cccc(C)c1NC(=O)C1c2ccccc2OCC(=O)N1CCCN1CCOCC1` (centres undefined) the max activation was -19% [at 3.8 µM, 100% = signal doubled over neutral wells].
In the case of `Cc1ccc(-c2nc(C#N)c(NCC3CCCO3)o2)cc1` (centres undefined), the max activation is reported as -16.4% [at 0.135 µM, 100% = signal doubled over neutral wells].
For `CCOc1ccc(Nc2oc(-c3cccc(Cl)c3)nc2C#N)cc1`, the max activation was -13.2% [at 0.135 µM, 100% = signal doubled over neutral wells].
For `CCCCC(=O)Nc1ccc(C(=O)NNC(=O)c2ccc(C)c(Br)c2)cc1`, the max activation was -20.4% [at 3.8 µM, 100% = signal doubled over neutral wells].
With `CC1CCC(C(C)C)C(OCC(O)CNC(C)c2ccccc2)C1` (centres undefined) the max activation was 35.2%.
With `COc1ccc2c(c1)C(C)(Cc1ccc(C(=O)c3ccccc3)cc1)C(=O)N2` (centres undefined) the max activation was -33.7%.
In the case of `Cc1ccccc1-c1n[nH]c(=S)n1/N=C/c1c(C)nn(-c2ccccc2)c1C`, the max activation is reported as -18% [at 0.0016 µM, 100% = signal doubled over neutral wells].
Work on `Cc1ccsc1/C=N/n1c(-c2ccncc2)n[nH]c1=S` yielded a max activation of 18.6%.
